# Source: the supplement of paper PMC6609913
# Structures can show the parent of a compound that is named as a salt. ± gives the standard deviation of the averaged measurements. In all, about 1,300 compounds were measured (“normalised cell viability”: median about 1, lowest 2% from about 0.14 on). The full list was thinned out, with the lowest values kept by preference.
# System: V-C8 (BRCA2-deficient hamster cells)
# Assay: normalised cell viability (fraction of plate median); higher = more viable cells (less toxic)
# Details: 5 µM
# How it was run: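 BRCA2-deficient hamster V-C8 cells and BRCA2-restored V-C8 cells were plated in 96-well plates, and library drugs were added 24 h later at 5 μM in 100 μl medium. Exposure lasted 3 days in screen 1 and 6 days in screen 2, next to solvent-only wells. Viability was then read by resazurin assay, median-plate normalised and averaged across triplicate wells.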
SMILES,normalised cell viability (treatment time: 3 days),normalised cell viability (treatment time: 6 days)
C=C(C)[C@@H]1[C@H]2OC(=O)[C@@H]1[C@]1(O)C[C@H]3O[C@]34C(=O)O[C@H]2[C@]14C [Picrotoxinin],1.007 ± 0.0066,1.11 ± 0.061
C[N+](C)(C)CCCCCCCCCC[N+](C)(C)C [Decamethonium bromide],1.18 ± 0.34,1.019 ± 0.0077
NC(=O)OCCCc1ccccc1 [Phenprobamate],1.14 ± 0.049,1.08 ± 0.15
COc1cc([C@@H]2c3cc4c(cc3[C@H](O)[C@H]3COC(=O)[C@H]23)OCO4)cc(OC)c1OC [Podophyllotoxin],0.126 ± 0.01,0.143 ± 0.0037
C[C@H](N)[C@H](O)c1ccc(O)c(O)c1 [Levonordefrin],1.05 ± 0.05,1.02 ± 0.028
Fc1ccc(C(OCCN2CCN(CCCc3ccccc3)CC2)c2ccc(F)cc2)cc1,0.159 ± 0.0052,0.182 ± 0.012
C[C@]12CC[C@@H]3c4ccc(OC(=O)N(CCCl)CCCl)cc4CC[C@H]3[C@@H]1CC[C@@H]2O [Estramustine],0.175 ± 0.019,0.213 ± 0.013
C[C@]12C[C@H]3S[C@H]3C[C@@H]1CC[C@@H]1[C@@H]2CC[C@]2(C)[C@@H](O)CC[C@@H]12 [Epitiostanol],1.04 ± 0.012,1.033 ± 0.01
COc1ccc(CCN2CCC(Nc3nc4ccccc4n3Cc3ccc(F)cc3)CC2)cc1 [Astemizole],0.13 ± 0.0054,0.099 ± 0.003
COc1ccc(CN2CCNCC2)c(OC)c1OC [Trimetazidine dihydrochloride],1.05 ± 0.06,1.06 ± 0.023
CC(C)(C)NCC(O)c1ccccc1Cl (stereo not given) [Tulobuterol],1.07 ± 0.015,1.05 ± 0.086
C[N+]1(C)[C@@H]2CC[C@H]1C[C@@H](OC(=O)C(CO)c1ccccc1)C2 (stereo not given in full) [Methylatropine nitrate],1.11 ± 0.021,1.15 ± 0.091
C[C@]12CCC(=O)C=C1CC[C@@H]1[C@@H]2C(=O)C[C@]2(C)C(=O)CC[C@@H]12 [Adrenosterone],1.19 ± 0.085,1.11 ± 0.017
C[C@]12Cc3c[nH]nc3C[C@@H]1CC[C@@H]1[C@@H]2CC[C@@]2(C)[C@H]1CC[C@]2(C)O [Stanozolol],1.07 ± 0.064,1.06 ± 0.036
C=CCC1(CC(C)C)C(=O)NC(=O)NC1=O [Butalbital],1.1 ± 0.031,1.079 ± 0.0048
C[C@@H]1O[C@@H](O[C@@H]2C=C3CC[C@@H]4[C@H](CC[C@]5(C)[C@@H](c6ccc(=O)oc6)CC[C@]45O)[C@@]3(C)CC2)[C@H](O)[C@H](O)[C@H]1O [Proscillaridin A],0.945 ± 0.013,0.908 ± 0.11
Oc1cc(Cl)ccc1Oc1ccc(Cl)cc1Cl [Triclosan],0.974 ± 0.022,1 ± 0.02
CC1OC(OC2/C=C/C=C/C=C/C=C/CC/C=C/C=C/[C@H](C)[C@@H](O)[C@@H](C)[C@H](C)OC(=O)CC(O)CC(O)CC(O)CCC(O)C(O)C[C@]3(O)CC(O)C(C(=O)O)C(C2)O3)C(O)C(N)C1O (stereo not given in full) [Nystatine],1.06 ± 0.055,0.905 ± 0.084
CCC1(C)CC(=O)NC(=O)C1 [Bemegride],0.925 ± 0.075,1.06 ± 0.055
CO[C@]12C[C@@H](COC(=O)c3cncc(Br)c3)CN(C)[C@@H]1Cc1cn(C)c3cccc2c13 [Nicergoline],0.886 ± 0.074,0.994 ± 0.033

SMILES,normalised cell viability (treatment time: 3 days),normalised cell viability (treatment time: 6 days)
C[C@]12CC[C@H]3[C@@H](CCC4=CC(=O)CC[C@@H]43)[C@@H]1CC[C@@H]2O [Nandrolone],0.993 ± 0.11,1.02 ± 0.028
C[CH2][Hg][S]c1ccccc1C(=O)[O-].[Na+] [Thimerosal],0.0995 ± 0.0026,0.126 ± 0.0061
CN1CCN(C(=O)OC2c3nccnc3C(=O)N2c2ccc(Cl)cn2)CC1 (stereo not given) [Zopiclone],1.11 ± 0.05,1.04 ± 0.061
CCCCCC[C@H]1C(=O)O[C@H](C)[C@H](NC(=O)c2cccc(NC=O)c2O)C(=O)O[C@@H](C)[C@@H]1OC(=O)CC(C)C [Antimycin A],0.152 ± 0.0026,0.12 ± 0.011
CCN[C@@H](C)Cc1cccc(C(F)(F)F)c1 [Dexfenfluramine hydrochloride],0.908 ± 0.092,1.02 ± 0.074
CN1C[C@H](CNC(=O)OCc2ccccc2)C[C@@H]2c3cccc4c3c(cn4C)C[C@H]21 [Metergoline],0.1447 ± 0.00066,0.133 ± 0.017
"CC[C@@]1(O)C(=O)OCc2c1cc1n(c2=O)Cc2cc3ccccc3nc2-1 [Camptothecine (S,+)]",0.148 ± 0.0039,0.109 ± 0.008
CN1C[C@H](C(=O)N[C@]2(C)O[C@@]3(O)[C@@H]4CCCN4C(=O)[C@H](Cc4ccccc4)N3C2=O)C[C@@H]2c3cccc4[nH]cc(c34)C[C@H]21 [Dihydroergotamine tartrate],1.06 ± 0.024,1.02 ± 0.12
C=C1[C@@H]2CC[C@H]3[C@]4(C)C[C@H](O[C@@H]5O[C@H](CO)[C@@H](OS(=O)(=O)O)[C@H](OS(=O)(=O)O)[C@H]5OC(=O)CC(C)C)C[C@@H](C(=O)O)[C@H]4CC[C@]3(C2)[C@@H]1O [Atractyloside potassium salt],1.05 ± 0.051,1.09 ± 0.079
S=C(NC1CCCCC1)N1CCC(c2cnc[nH]2)CC1 [Thioperamide maleate],1 ± 0.018,1.02 ± 0.014
CCC(C)C1O[C@]2(C=C[C@@H]1C)C[C@@H]1CC(C/C=C(\C)[C@@H](OC3C[C@H](OC)[C@@H](OC4C[C@H](OC)[C@@H](O)[C@H](C)O4)[C@H](C)O3)[C@@H](C)/C=C/C=C3\COC4[C@H](O)C(C)=CC(C(=O)O1)[C@]34O)O2 (stereo not given in full) [Avermectin B1a],0.486 ± 0.016,0.475 ± 0.052
C[C@@H]1C[C@@H]([C@H](O)CC2CC(=O)NC(=O)C2)C(=O)[C@@H](C)C1 [Cycloheximide],0.132 ± 0.0063,0.142 ± 0.0068
CC[C@@]1([C@@H]2O[C@@H]([C@H]3O[C@@](O)(CO)[C@H](C)C[C@@H]3C)C[C@@H]2C)CC[C@H]([C@]2(C)CC[C@]3(C[C@H](O)[C@@H](C)[C@@H]([C@@H](C)[C@@H](OC)[C@H](C)C(=O)O)O3)O2)O1 [Monensin sodium salt],0.156 ± 0.0082,0.128 ± 0.0063
"NCC(O)c1ccc(O)cc1 (racemic) [(+,-)-Octopamine hydrochloride]",1.02 ± 0.083,1.1 ± 0.083
O=C(CCCN1CCC(n2c(=O)[nH]c3ccccc32)CC1)c1ccc(F)cc1 [Benperidol],0.93 ± 0.029,0.969 ± 0.083
CCN(C(C)=O)c1cccc(-c2ccnc3c(C#N)cnn23)c1 [Zaleplon],1.13 ± 0.075,0.981 ± 0.063
C(#CCN1CCCC1)CN1CCCC1 [Tremorine dihydrochloride],1.09 ± 0.065,1.08 ± 0.06
CN[C@@H]1[C@@H](O)[C@@H](O[C@@H]2[C@@H](O)[C@H](O[C@H]3O[C@H](CN)CC[C@H]3N)[C@@H](N)C[C@H]2N)OC[C@]1(C)O.CN[C@@H]1[C@@H](O)[C@@H](O[C@@H]2[C@@H](O)[C@H](O[C@H]3O[C@H]([C@@H](C)N)CC[C@H]3N)[C@@H](N)C[C@H]2N)OC[C@]1(C)O.CN[C@@H]1[C@@H](O)[C@@H](O[C@@H]2[C@@H](O)[C@H](O[C@H]3O[C@H]([C@@H](C)NC)CC[C@H]3N)[C@@H](N)C[C@H]2N)OC[C@]1(C)O [Gentamicine sulfate],0.961 ± 0.029,0.955 ± 0.039
C[N+]1([O-])[C@@H]2C[C@@H](OC(=O)[C@H](CO)c3ccccc3)C[C@H]1[C@@H]1O[C@@H]12 (stereo not given in full) [Scopolamin-N-oxide hydrobromide],0.997 ± 0.074,0.945 ± 0.092
C[N+]1(C)CCCC(OC(=O)C(O)(c2ccccc2)c2ccccc2)C1 (stereo not given) [Mepenzolate bromide],0.974 ± 0.054,1.08 ± 0.059
